Results filed as inconclusive are left out. The source made the active and inactive calls. Unless noted, calls come from the whole dose curve; as a rule, active = well fitted curve in the direction sought with a large enough effect in the repeat runs; inconclusive = weak or mixed curves; inactive = no such curve, though single readings can be large; an effect the other way counts as inactive or inconclusive.
Key:
[1] = qHTS assay to identify small molecule antagonists of the estrogen receptor alpha (ER-alpha) signaling pathway using the BG1 cell line in the presence of 0.1 nM 17-beta-estradiol - cell viability counter screen (AID 1259241); note: nearly all actives have a fitted effect of over 40% in size
Outline: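 In this screen, hormone-deprived VM7Luc4E2 cells were seeded at 4,000 per well, dosed with compound and 0.1 nM estradiol final, and incubated 22 hr at 37C and 5% CO2; fluorogenic live-cell protease signal reported viability.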

[2] = qHTS assay to identify small molecule antagonists of the androgen receptor (AR) signaling pathway using the MDA cell line in the presence of 0.5 nM R1881 - cell viability counter screen (AID 1259242); note: nearly all actives have a fitted effect of over 45% in size
Outline: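 Human breast carcinoma MDA-kb2 cells, cultured without CO2, receive compounds alongside 0.5 nM (final) R1881 agonist. After 16 hr at 37C, viability is taken as live-cell protease signal.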

[3] = target: Estrogen receptor (Homo sapiens) (UniProt P03372); test: qHTS assay to identify small molecule antagonists of the estrogen receptor alpha (ER-alpha) signaling pathway using the BG1 cell line in the presence of 0.1 nM 17-beta-estradiol (AID 1259244); note: nearly all actives have a fitted effect of over 50% in size
Estrogen receptor (Homo sapiens), sequence (P03372 whole entry, looked up): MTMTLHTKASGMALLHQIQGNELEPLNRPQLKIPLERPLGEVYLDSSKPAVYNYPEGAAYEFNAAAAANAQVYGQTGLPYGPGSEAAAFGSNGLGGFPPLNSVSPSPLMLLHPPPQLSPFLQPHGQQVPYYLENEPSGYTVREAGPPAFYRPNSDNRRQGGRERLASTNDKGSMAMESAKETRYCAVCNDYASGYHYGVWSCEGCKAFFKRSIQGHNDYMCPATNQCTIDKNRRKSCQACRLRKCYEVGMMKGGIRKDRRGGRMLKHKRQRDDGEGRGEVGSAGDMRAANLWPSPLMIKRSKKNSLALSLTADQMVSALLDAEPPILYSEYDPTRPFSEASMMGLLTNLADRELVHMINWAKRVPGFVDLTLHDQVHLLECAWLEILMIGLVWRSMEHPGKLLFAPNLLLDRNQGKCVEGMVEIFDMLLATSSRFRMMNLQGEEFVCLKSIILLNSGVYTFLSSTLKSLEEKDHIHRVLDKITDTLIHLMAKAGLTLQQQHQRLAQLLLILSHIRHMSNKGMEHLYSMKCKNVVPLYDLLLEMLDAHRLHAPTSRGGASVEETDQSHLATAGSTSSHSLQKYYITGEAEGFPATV
Outline: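 Seeding of stripped-serum-adapted VM7Luc4E2 cells, 24 h attachment, compound transfer, then 0.1 nM final 17beta-estradiol; after 22 h incubation, ONE-Glo reagent and luminescence reading.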

[4] = qHTS assay to identify small molecule phospholipidosis (PLD) inducers (AID 1259344; active = well fitted curve in the direction sought with a large enough effect; an effect the other way counts as inactive or inconclusive)
Outline: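 Read-out is LipidTOX Red fluorescence (ex 595/em 615) imaged in HepG2 cells after 24 h compound exposure at 37 C, with Hoechst nuclear counterstain (ex 352/em 461) allowing per-cell normalisation.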

[5] = qHTS assay to identify small molecule HDAC inhibitors (AID 1259364);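 note: wild-type HCT-116 cells with endogenous class I/II HDAC activity; top concentration of the series differs between compounds; nearly all actives have a fitted effect of over 45% in size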
Outline: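 After a 2 hr compound incubation (37C, 5% CO2), HCT-116 cells seeded at 1,500/well the day before received HDAC-Glo reagent; signal read as luminescence after 30 min at room temperature.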

[6] = qHTS assay to identify small molecule HDAC inhibitors - cell viability counter screen (AID 1259365); note: series mostly up to about 92 µM; nearly all actives have a fitted effect of over 50% in size
Outline: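 Measured quantity is CellTiter-Glo luminescence from wild-type HCT-116 cells after compound incubation of 2hr at 37C, 5% CO2; reagent developed 30min at room temperature.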

[7] = qHTS assay to identify small molecule agonists of the sonic hedgehog signaling (Shh) pathway - cell viability counter screen (AID 1259366); note: nearly all actives have a fitted effect of over 50% in size
Outline: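 In quantitative high-throughput format, 3T3 Gli1-Luc cells were exposed to compounds for 24hr and multiplexed for viability using CellTiter-Fluor, incubated 1hr at 37C before the fluorescence read.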

[8] = qHTS assay to identify small molecule antagonists of the sonic hedgehog signaling (Shh) pathway - cell viability counter screen (AID 1259367); note: nearly all actives have a fitted effect of over 55% in size
Outline: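 Fluorescence read-out (CellTiter-Fluor, 1 hr at 37C) taken after 23 hr compound treatment of 3T3 Gli1-Luc cells stimulated with conditioned medium. Cells were seeded at 2,000 per well and pre-incubated 4 hr.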

[9] = qHTS assay to identify small molecule agonists of the sonic hedgehog signaling (Shh) pathway (AID 1259368; calls by dose curve;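 note: NIH/3T3-derived 3T3Gli1-Luc cells carrying a stable Gli1-driven firefly luciferase reporter; series mostly up to about 92 µM; nearly all actives have a fitted effect of over 15% in size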)
Outline: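 Stable NIH/3T3 Gli1-Luc reporter clone; 24 hr cpd exposure after a 4 hr settling period; luminescence endpoint.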

[10] = qHTS assay to identify small molecule antagonists of the sonic hedgehog signaling (Shh) pathway (AID 1259369; calls by dose curve; note: nearly all actives have a fitted effect of over 45% in size)
Outline: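 Gli1 transcriptional reporter (firefly Luc) in NIH/3T3 background, conditioned-medium activated. 24hr exposure, luminescence endpoint.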

[11] = qHTS assay to identify small molecule agonists of the androgen receptor (AR) signaling pathway in the presence of an antagonist - cell viability counter screen (AID 1259379);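 note: MDA-kb2 human breast cancer cells carrying an MMTV luciferase reporter; series mostly up to about 92 µM; nearly all actives have a fitted effect of over 25% in size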
Outline: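 Counter screen for cell viability run in parallel with the AR agonist-mode luciferase assay. MDA-kb2 cells were co-treated with nilutamide (3.0uM final) and compounds, then incubated 16 hr at 37C, and CellTiter-Fluor fluorescence was measured.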

[12] = qHTS assay to identify small molecule agonists of the estrogen receptor beta (ER-beta) signaling pathway - cell viability counter screen (AID 1259380); note: nearly all actives have a fitted effect of over 30% in size
Outline: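 In this qHTS counter screen, HEK293T cells carrying an ER-beta/UAS beta-lactamase reporter, grown in 2% charcoal-stripped FBS, received compound for 16 hr; ATP-based CellTiter-Glo luminescence was then read after 30 min at room temperature.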

[13] = target: Estrogen receptor (Homo sapiens) (UniProt P03372); test: qHTS assay to identify small molecule agonists of the estrogen receptor alpha (ER-alpha) signaling pathway in the presence of an antagonist (AID 1259383; calls by dose curve; note: top concentration of the series differs between compounds; nearly all actives have a fitted effect of over 15% in size)
Outline: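 ER-alpha agonism measured under antagonist challenge: 10.0nM ICI-182,780 (final) plus compound, 15 concentrations, 22hr, VM7Luc4E2 ERE-luciferase cells. Read by luminescence.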

[14] = qHTS assay to identify small molecule agonists or antagonists of the thyroid stimulating hormone receptor (TSHR) signaling pathway - wild type cell line counter screen (AID 1259384; calls by dose curve)
Outline: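 Wild-type Hek293 cells, 800/well, 18 h at 37C, then compound with Ro20-1724 for 30 min RT. cAMP by HTRF (cAMP-d2/anti-cAMP cryptate), 1 h RT, fluorescence read. 15 concentrations, triplicates.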

[15] = target: Thyrotropin receptor (Homo sapiens) (UniProt P16473); test: qHTS assay to identify small molecule antagonists of the thyroid stimulating hormone receptor (TSHR) signaling pathway (AID 1259385; calls by dose curve; note: nearly all actives have a fitted effect of over 20% in size)
Thyrotropin receptor (Homo sapiens), sequence (P16473 whole entry, looked up): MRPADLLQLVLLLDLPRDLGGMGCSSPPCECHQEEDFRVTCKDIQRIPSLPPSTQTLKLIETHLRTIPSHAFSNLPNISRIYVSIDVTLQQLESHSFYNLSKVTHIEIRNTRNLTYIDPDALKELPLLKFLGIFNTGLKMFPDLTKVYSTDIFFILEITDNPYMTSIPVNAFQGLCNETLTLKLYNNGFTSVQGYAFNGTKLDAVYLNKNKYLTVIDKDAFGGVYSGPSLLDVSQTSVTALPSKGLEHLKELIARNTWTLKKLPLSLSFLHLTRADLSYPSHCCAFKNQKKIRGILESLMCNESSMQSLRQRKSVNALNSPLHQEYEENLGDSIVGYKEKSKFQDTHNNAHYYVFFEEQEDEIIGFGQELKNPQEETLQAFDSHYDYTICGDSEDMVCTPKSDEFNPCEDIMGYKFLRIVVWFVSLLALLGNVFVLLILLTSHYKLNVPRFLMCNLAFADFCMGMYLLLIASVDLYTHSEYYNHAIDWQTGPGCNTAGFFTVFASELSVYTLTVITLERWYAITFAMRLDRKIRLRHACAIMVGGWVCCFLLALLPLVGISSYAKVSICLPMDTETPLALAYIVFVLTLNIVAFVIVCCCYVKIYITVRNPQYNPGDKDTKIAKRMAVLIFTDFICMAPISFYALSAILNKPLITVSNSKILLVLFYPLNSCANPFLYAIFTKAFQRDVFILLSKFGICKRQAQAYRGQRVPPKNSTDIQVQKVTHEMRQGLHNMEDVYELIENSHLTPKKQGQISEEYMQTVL
Outline: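 TSHR-HEK293 cells (800/well) plated 18 h, then compounds with Ro20-1724 and TSH at 1.5 ng/mL final, 30 min at room temperature. cAMP quantified by HTRF (cAMP-d2/anti-cAMP-cryptate, 1 h); 15 concentrations in triplicate.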

[16] = qHTS assay to identify small molecule antagonists of the estrogen receptor beta (ER-beta) signaling pathway - cell viability counter screen (AID 1259382); note: series mostly up to about 92 µM; nearly all actives have a fitted effect of over 55% in size
Outline: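 HEK293T ER-beta-UAS-bla, 2% charcoal-stripped FBS; compounds + 1nM E2 16 hr 37C; CellTiter-Glo luminescence, 30 min RT.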

[17] = target: Estrogen receptor beta (Homo sapiens) (UniProt Q92731); test: qHTS assay to identify small molecule agonists of the estrogen receptor beta (ER-beta) signaling pathway (AID 1259377; active = well fitted activation curve with a large enough effect in the signal ratio in the repeat runs, not every such curve was filed as active; the % refers to the signal ratio)
Estrogen receptor beta (Homo sapiens), sequence (Q92731 whole entry, looked up): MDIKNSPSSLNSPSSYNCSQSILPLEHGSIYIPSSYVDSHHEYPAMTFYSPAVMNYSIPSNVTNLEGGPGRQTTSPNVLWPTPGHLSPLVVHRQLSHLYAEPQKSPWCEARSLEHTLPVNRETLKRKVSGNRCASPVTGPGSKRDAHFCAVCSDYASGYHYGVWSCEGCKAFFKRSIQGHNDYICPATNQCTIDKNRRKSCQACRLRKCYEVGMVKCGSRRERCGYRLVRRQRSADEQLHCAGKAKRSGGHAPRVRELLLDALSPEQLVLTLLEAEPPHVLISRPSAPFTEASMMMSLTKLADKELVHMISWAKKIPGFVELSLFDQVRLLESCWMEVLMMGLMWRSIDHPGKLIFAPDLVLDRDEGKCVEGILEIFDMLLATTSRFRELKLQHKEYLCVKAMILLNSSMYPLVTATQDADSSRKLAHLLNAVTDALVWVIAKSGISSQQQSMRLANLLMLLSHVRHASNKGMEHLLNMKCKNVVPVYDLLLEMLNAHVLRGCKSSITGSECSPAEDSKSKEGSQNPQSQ
Outline: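 Reporter cells (HEK293T, ER-beta-UAS-bla) receive compounds or DMSO after a 6 hr pre-incubation. They then incubate 16 hr at 37C/5% CO2, and fluorescence from LiveBLAzer B/G substrate is measured after 2 hours at room temperature.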

[18] = target: Estrogen receptor beta (Homo sapiens) (UniProt Q92731); test: qHTS assay to identify small molecule antagonists of the estrogen receptor beta (ER-beta) signaling pathway (AID 1259378; active = well fitted inhibition curve with a large enough effect in the signal ratio in the repeat runs, not every such curve was filed as active; the % refers to the signal ratio)
Outline: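 ER-beta-UAS-bla HEK293T cells in 2% charcoal-stripped FBS medium treated with compound plus 1nM final 17-beta-estradiol for 16 hr at 37C. Beta-lactamase reporter read by FRET substrate fluorescence after 2 hours at room temperature.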
% is set by controls: 0 for no effect and ±100 for the full control effect.

O=C(CCNNC(=O)c1ccncc1)NCc1ccccc1
inactive: Potency [1] | outcome [2] | Potency [3] | outcome [4] | Potency [5] | outcome [6] | Potency [7] | Potency [8] | outcome [9] | Potency [10] | Potency [11] | Potency [12] | outcome [13] | outcome [14] | outcome [15]

O=C(O)Cc1cn(-c2ccccc2)nc1-c1ccc(Cl)cc1
inactive: Potency [1] | outcome [2] | Potency [3] | outcome [4] | Potency [5] | outcome [6] | Potency [7] | outcome [9] | Potency [10] | Potency [11] | outcome [16] | outcome [13] | outcome [14] | outcome [15]

CN1CCN(CC(=O)N2c3ccccc3C(=O)Nc3cccnc32)CC1
inactive: activity change, negative = cytotoxicity [1] 5.03% [at 8.39 µM] | viability change, negative = cytotoxic [2] 1.29% [at 8.39 µM] | activity change, negative = inhibition [3] 8.49% [at 8.39 µM] | outcome [4] | activity change, negative = inhibition [5] 0.529% [at 8.39 µM] | activity change, negative = cytotoxicity [6] 3.63% [at 8.39 µM] | viability change, negative = cytotoxic [7] 1.72% [at 8.39 µM] | viability change, negative = cytotoxic [8] 0.196% [at 8.39 µM] | activity change [9] 0.176% [at 8.39 µM] | activity change, negative = inhibition [10] 12.8% [at 8.39 µM] | activation [17] 7.01% [at 8.39 µM] | activity, negative = inhibition [18] 0.518% [at 8.39 µM] | activity change, negative = cytotoxicity [12] 5.53% [at 8.39 µM] | activity change, negative = cytotoxicity [16] 9.64% [at 8.39 µM] | activation [13] 0.843% [at 8.39 µM] | cAMP activity change [14] -2.81% [at 8.39 µM] | activity change, negative = inhibition [15] 0.681% [at 8.39 µM]

C[C@H](N)[C@H](O)c1cccc(O)c1
inactive: Potency [1] | outcome [2] | Potency [3] | outcome [4] | Potency [5] | outcome [6] | Potency [7] | Potency [8] | outcome [9] | Potency [10] | Potency [17] | outcome [18] | Potency [12] | outcome [13] | outcome [14] | outcome [15]

CCCCN
inactive: Potency [1] | outcome [2] | Potency [3] | Potency [5] | outcome [6] | Potency [7] | Potency [8] | outcome [9] | Potency [10] | Potency [17] | outcome [18] | Potency [11] | Potency [12] | outcome [16] | outcome [13]

O=C1c2ccccc2C(=O)C1c1ccccc1
inactive: Potency [1] | outcome [2] | Potency [3] | outcome [4] | Potency [5] | outcome [6] | Potency [7] | Potency [8] | outcome [9] | Potency [10] | Potency [11] | Potency [12] | outcome [16] | outcome [13] | outcome [14] | outcome [15]

CCOc1cc(NC(C)=O)ccc1C(=O)OC
inactive: Potency [1] | outcome [2] | Potency [3] | outcome [4] | Potency [5] | outcome [6] | Potency [7] | Potency [8] | outcome [9] | Potency [10] | Potency [11] | Potency [12] | outcome [16] | outcome [13] | outcome [14] | outcome [15]

— PubChem BioAssay (Tox21)
